Data: PMC7862700, “An all-to-all approach to the identification of sequence-specific readers for epigenetic DNA modifications on cytosine”

Assays:
Assay in all cases: DAPPL (digital affinity profiling via proximity ligation, sequencing); 10 mM Tris-HCl pH 7.5, 50 mM NaCl, 1 mM DTT, 4% glycerol, room temperature, 30 min; GST-TFs on glutathione beads, 16-mer random dsDNA library, 0.1% formaldehyde crosslink after washing; high values mean tight binding
Conditions in all cases: protein: recombinant; tags: N-terminal GST; dsDNA, one strand shown
FLI1 = biological target: T1, FLI1 (Homo sapiens, UniProt Q01543 1-452)
T1 sequence: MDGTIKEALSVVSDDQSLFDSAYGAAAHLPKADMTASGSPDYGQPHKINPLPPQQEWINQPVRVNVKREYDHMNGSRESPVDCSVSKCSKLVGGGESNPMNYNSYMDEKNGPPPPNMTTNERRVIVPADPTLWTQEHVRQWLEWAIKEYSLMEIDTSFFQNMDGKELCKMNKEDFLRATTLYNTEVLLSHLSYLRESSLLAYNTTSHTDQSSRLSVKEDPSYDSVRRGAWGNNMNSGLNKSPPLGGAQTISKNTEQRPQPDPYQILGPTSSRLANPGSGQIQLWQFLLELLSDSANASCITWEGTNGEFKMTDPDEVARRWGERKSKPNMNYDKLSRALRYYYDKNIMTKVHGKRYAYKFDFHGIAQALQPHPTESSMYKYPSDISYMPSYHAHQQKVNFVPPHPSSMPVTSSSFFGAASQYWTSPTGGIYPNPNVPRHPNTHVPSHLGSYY
In short: (§1)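 Pools were built from human transcription factors expressed in yeast as GST fusions, captured on glutathione beads and DNA-barcoded, along with a tag-only sample. Incubation with 200 nmole of a 16-mer random double-stranded DNA library lasted 30 min at room temperature in Tris/NaCl/DTT/glycerol buffer, and was followed by washing, 0.1% formaldehyde crosslinking, proximity ligation, PCR amplification and Illumina NextSeq500 sequencing. Binding signal is the quotient of each hexamer's read frequency for a factor and its frequency for the tag-only sample.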

ELK1 = biological target: T2, ELK1 (Homo sapiens, UniProt P19419 1-428)
T2 sequence: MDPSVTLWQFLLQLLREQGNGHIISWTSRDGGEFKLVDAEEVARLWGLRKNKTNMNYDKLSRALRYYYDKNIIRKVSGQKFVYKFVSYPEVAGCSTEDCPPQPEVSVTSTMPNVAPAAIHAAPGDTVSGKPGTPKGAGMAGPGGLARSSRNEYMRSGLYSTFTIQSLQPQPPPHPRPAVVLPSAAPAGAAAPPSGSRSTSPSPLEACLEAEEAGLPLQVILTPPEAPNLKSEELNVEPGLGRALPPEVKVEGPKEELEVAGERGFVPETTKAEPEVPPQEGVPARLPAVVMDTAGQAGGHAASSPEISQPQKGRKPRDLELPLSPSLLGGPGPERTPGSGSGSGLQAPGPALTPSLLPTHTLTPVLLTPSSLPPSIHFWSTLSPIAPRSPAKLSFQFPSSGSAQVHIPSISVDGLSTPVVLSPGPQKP
In short: as §1

GABPA = biological target: T3, GABPA (Homo sapiens, UniProt Q06546 1-454)
T3 sequence: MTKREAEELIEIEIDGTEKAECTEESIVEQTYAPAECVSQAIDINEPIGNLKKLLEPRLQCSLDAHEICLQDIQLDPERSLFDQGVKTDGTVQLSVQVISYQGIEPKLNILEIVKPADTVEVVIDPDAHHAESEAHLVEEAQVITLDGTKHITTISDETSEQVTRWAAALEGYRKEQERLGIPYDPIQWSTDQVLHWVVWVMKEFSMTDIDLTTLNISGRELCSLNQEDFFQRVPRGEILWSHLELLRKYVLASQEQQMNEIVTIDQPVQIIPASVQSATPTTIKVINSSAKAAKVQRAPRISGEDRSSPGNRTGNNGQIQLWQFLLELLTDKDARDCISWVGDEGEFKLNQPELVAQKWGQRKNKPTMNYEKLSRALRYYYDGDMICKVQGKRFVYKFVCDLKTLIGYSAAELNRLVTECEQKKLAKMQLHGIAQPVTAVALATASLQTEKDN
In short: as §1

ERG = biological target: T4, ERG (Homo sapiens, UniProt P11308 1-479)
T4 sequence: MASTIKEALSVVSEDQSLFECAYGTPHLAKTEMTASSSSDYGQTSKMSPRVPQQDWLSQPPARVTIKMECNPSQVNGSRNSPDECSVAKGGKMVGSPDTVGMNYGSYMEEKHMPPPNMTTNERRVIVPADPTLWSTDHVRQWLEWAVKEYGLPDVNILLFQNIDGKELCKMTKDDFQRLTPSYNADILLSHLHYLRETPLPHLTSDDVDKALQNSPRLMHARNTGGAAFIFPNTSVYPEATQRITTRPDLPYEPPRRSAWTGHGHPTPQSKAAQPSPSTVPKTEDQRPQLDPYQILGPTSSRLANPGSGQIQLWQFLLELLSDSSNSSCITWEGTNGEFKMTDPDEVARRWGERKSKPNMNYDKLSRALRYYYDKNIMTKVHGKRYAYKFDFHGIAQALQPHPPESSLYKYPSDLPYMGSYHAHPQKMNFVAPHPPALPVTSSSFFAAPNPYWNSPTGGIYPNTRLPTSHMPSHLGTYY
In short: as §1

ELF1 = ELF1 (Homo sapiens, UniProt P32519 1-619)
Chain of ELF1 (P32519 whole entry): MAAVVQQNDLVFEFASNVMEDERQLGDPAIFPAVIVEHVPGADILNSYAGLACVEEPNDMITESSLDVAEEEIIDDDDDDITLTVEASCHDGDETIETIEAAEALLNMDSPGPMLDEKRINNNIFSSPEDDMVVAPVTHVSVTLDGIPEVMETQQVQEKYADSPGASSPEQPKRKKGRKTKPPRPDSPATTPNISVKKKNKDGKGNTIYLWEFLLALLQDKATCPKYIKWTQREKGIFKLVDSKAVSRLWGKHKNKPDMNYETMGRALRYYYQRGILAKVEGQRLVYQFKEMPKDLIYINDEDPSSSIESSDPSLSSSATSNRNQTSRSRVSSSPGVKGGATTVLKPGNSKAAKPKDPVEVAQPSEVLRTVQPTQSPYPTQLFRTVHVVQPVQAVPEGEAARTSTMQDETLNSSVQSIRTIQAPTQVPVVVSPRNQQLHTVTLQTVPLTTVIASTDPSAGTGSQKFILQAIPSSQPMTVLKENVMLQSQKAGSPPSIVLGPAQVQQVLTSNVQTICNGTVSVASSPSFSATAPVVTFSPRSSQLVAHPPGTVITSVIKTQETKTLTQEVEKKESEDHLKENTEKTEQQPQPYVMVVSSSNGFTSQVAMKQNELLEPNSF
In short: as §1

EHF = biological target: T5, EHF (Homo sapiens, UniProt Q9NZC4 1-300)
T5 sequence: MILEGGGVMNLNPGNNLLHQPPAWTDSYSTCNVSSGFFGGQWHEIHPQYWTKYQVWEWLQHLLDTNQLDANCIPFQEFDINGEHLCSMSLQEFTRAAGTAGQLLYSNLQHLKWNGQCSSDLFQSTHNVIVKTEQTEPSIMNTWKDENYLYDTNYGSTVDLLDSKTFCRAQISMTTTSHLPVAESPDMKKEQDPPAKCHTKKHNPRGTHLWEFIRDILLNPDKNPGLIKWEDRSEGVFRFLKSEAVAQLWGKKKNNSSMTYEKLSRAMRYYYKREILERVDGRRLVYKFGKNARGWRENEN
In short: as §1

SPI1 = SPI1 (Homo sapiens, UniProt P17947 1-270)
In short: as §1

SPIB = SPIB (Homo sapiens, UniProt Q01892 1-262)
Chain of SPIB (Q01892 whole entry): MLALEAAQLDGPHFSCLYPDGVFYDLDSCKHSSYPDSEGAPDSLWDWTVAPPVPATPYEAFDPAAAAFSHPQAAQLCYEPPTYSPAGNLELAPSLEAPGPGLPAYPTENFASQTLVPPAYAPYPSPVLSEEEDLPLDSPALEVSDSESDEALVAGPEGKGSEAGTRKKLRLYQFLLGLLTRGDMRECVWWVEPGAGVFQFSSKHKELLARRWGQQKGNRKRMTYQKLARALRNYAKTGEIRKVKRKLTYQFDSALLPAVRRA
In short: as §1

ELK3 = biological target: T6, ELK3 (Homo sapiens, UniProt P41970 1-407)
T6 sequence: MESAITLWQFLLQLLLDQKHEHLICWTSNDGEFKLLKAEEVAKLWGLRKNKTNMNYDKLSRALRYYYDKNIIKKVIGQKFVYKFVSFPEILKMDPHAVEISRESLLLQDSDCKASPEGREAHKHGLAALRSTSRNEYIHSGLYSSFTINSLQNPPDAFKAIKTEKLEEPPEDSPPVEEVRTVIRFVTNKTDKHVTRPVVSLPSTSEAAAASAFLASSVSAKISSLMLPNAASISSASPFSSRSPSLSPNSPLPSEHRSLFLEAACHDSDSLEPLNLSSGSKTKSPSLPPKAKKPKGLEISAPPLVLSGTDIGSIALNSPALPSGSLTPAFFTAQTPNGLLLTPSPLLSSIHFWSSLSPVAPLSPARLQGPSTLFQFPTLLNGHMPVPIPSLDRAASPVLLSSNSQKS
In short: as §1

FEV = biological target: T7, FEV (Homo sapiens, UniProt Q99581 1-238)
T7 sequence: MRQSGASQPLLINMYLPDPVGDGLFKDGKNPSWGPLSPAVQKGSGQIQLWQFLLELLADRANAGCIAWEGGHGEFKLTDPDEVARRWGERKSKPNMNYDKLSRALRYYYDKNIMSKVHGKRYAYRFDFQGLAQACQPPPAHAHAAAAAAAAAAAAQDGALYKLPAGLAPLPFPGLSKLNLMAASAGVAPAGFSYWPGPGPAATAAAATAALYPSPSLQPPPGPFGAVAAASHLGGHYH
In short: as §1

ETV5 = ETV5 (Homo sapiens, UniProt P41161 1-510)
Chain of ETV5 (P41161 whole entry): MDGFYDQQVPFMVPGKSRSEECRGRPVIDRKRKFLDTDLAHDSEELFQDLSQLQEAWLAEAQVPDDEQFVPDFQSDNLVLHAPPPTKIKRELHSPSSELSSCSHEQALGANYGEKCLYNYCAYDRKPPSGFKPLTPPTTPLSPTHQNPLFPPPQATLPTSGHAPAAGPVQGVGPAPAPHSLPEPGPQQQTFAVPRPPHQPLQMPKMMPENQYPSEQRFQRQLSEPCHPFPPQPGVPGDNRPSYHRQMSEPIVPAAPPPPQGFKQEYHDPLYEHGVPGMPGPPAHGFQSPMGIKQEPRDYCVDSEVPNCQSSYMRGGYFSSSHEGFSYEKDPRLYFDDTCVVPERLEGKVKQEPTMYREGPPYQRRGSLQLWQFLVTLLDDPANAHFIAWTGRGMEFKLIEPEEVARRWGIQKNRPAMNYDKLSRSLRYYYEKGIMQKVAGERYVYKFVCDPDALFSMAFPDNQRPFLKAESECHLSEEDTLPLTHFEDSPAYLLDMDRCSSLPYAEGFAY
In short: as §1

SPIC = biological target: T8, SPIC (Homo sapiens, UniProt Q8N5J4 1-248)
T8 sequence: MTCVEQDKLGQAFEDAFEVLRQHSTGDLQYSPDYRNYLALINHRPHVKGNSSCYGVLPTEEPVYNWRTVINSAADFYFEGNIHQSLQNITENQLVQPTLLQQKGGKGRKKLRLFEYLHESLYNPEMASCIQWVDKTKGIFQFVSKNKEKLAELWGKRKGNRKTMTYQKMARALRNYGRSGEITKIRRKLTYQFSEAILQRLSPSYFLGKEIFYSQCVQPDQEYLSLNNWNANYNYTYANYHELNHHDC
In short: as §1

ELF4 = ELF4 (Homo sapiens, UniProt Q99607 1-663)
Chain of ELF4 (Q99607 whole entry): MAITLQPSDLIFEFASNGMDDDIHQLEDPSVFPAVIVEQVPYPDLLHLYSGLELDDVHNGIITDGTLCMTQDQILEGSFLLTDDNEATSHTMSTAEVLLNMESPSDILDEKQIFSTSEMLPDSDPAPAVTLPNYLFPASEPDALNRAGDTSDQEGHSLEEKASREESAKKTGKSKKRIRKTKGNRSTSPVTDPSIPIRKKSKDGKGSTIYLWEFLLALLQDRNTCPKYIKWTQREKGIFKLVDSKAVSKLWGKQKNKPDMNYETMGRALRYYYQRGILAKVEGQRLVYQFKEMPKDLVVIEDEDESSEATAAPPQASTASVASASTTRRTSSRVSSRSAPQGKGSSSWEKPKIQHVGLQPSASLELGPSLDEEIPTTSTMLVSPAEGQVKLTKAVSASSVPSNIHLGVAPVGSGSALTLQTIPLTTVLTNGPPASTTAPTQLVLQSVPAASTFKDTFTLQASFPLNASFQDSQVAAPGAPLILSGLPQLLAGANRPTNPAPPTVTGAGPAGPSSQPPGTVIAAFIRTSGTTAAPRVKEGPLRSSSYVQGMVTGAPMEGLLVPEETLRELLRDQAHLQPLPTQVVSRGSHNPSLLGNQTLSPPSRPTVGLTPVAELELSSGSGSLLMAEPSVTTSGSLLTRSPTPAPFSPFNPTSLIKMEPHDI
In short: as §1

ELK4 = biological target: T9, ELK4 (Homo sapiens, UniProt P28324-2 1-405)
T9 sequence: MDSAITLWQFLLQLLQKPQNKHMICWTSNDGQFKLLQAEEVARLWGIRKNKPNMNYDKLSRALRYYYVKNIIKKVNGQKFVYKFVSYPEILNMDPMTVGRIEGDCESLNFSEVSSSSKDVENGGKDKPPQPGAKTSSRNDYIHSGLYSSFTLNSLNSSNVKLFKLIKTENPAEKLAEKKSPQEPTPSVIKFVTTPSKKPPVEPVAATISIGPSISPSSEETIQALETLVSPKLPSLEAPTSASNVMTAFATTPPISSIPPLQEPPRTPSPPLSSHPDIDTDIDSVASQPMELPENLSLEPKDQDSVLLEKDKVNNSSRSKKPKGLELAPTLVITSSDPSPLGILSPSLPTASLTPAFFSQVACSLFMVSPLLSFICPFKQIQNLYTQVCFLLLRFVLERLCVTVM
In short: as §1

ETV2 = biological target: T10, ETV2 (Homo sapiens, UniProt O00321 1-342)
T10 sequence: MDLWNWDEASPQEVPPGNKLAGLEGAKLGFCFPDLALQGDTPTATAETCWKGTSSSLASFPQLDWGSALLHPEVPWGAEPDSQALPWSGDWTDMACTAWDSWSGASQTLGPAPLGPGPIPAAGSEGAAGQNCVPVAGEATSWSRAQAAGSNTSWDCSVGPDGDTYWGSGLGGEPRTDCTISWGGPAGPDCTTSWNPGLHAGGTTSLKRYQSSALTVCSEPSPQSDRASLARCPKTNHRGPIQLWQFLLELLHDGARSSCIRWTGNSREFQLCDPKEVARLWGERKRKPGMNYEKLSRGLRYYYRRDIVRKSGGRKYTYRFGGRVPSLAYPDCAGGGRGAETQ
In short: as §1

ELF3 = biological target: T11, ELF3 (Homo sapiens, UniProt P78545 1-371)
T11 sequence: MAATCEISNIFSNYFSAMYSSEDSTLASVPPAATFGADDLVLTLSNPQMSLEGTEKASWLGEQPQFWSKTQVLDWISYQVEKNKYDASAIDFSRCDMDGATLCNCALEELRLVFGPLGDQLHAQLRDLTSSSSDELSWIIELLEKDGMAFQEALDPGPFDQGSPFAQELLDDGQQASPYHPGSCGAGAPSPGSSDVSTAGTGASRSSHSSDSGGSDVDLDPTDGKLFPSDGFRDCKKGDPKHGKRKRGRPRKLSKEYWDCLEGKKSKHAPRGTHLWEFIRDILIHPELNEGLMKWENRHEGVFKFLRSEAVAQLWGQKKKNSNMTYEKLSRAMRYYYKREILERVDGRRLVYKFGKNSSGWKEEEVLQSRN
In short: as §1

ETV1 = ETV1 (Homo sapiens, UniProt P50549 1-477)
Chain of ETV1 (P50549 whole entry): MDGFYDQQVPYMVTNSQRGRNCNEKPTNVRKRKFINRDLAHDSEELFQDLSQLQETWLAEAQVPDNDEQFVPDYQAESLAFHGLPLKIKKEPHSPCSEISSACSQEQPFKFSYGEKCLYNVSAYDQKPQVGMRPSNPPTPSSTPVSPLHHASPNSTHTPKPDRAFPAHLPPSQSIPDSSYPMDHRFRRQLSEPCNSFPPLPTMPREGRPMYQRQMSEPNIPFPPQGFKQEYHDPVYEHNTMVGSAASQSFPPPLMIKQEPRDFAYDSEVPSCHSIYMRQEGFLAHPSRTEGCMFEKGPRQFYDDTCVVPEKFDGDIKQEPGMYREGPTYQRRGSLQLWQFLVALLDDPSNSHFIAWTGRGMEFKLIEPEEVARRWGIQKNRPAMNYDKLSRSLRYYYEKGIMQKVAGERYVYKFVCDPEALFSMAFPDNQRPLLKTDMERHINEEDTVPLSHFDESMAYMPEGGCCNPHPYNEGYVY
In short: as §1

| Sequence | binding signal (FLI1) | binding signal (ELK1) | binding signal (GABPA) | binding signal (ERG) | binding signal (ELF1) | binding signal (EHF) | binding signal (SPI1) | binding signal (SPIB) | binding signal (ELK3) | binding signal (FEV) | binding signal (ETV5) | binding signal (SPIC) | binding signal (ELF4) | binding signal (ELK4) | binding signal (ETV2) | binding signal (ELF3) | binding signal (ETV1) |
| --- | --- | --- | --- | --- | --- | --- | --- | --- | --- | --- | --- | --- | --- | --- | --- | --- | --- |
| AACCGG | 1.43 fold enrichment (6-mer frequency, TF over GST control) | 1.58 fold enrichment (6-mer frequency, TF over GST control) | 1.33 fold enrichment (6-mer frequency, TF over GST control) | 1.73 fold enrichment (6-mer frequency, TF over GST control) | 1.46 fold enrichment (6-mer frequency, TF over GST control) | 1.5 fold enrichment (6-mer frequency, TF over GST control) | 1.7 fold enrichment (6-mer frequency, TF over GST control) | 1.64 fold enrichment (6-mer frequency, TF over GST control) | 1.54 fold enrichment (6-mer frequency, TF over GST control) | 2.35 fold enrichment (6-mer frequency, TF over GST control) | 1.53 fold enrichment (6-mer frequency, TF over GST control) | 1.4 fold enrichment (6-mer frequency, TF over GST control) | 1.31 fold enrichment (6-mer frequency, TF over GST control) | 1.26 fold enrichment (6-mer frequency, TF over GST control) | 1.45 fold enrichment (6-mer frequency, TF over GST control) | 1.36 fold enrichment (6-mer frequency, TF over GST control) | 1.69 fold enrichment (6-mer frequency, TF over GST control) |
| CACAAT | 1.12 fold enrichment (6-mer frequency, TF over GST control) | 1.07 fold enrichment (6-mer frequency, TF over GST control) | 1.12 fold enrichment (6-mer frequency, TF over GST control) | 1.11 fold enrichment (6-mer frequency, TF over GST control) | 1.17 fold enrichment (6-mer frequency, TF over GST control) | 1.07 fold enrichment (6-mer frequency, TF over GST control) | 1.02 fold enrichment (6-mer frequency, TF over GST control) | 1.16 fold enrichment (6-mer frequency, TF over GST control) | 1.26 fold enrichment (6-mer frequency, TF over GST control) | 1.06 fold enrichment (6-mer frequency, TF over GST control) | 1.1 fold enrichment (6-mer frequency, TF over GST control) | 1.13 fold enrichment (6-mer frequency, TF over GST control) | 1.09 fold enrichment (6-mer frequency, TF over GST control) | 1.12 fold enrichment (6-mer frequency, TF over GST control) | 1.06 fold enrichment (6-mer frequency, TF over GST control) | 1.19 fold enrichment (6-mer frequency, TF over GST control) | 1.09 fold enrichment (6-mer frequency, TF over GST control) |
